Screening results: PubChem, National Center for Advancing Translational Sciences (NCATS)
DRD3 antagonist = blocks the human D3 dopamine receptor; D3R cells, DiscoveRx beta-arrestin luminescence, antagonist mode; active compounds read low; P35462; max response, negative = inhibition, %; hit rate 2.5% among 360,000; in the data active = max response below about -50%; inconclusive = no clear call, values can overlap the other calls
Target sequence (P35462 whole entry, looked up): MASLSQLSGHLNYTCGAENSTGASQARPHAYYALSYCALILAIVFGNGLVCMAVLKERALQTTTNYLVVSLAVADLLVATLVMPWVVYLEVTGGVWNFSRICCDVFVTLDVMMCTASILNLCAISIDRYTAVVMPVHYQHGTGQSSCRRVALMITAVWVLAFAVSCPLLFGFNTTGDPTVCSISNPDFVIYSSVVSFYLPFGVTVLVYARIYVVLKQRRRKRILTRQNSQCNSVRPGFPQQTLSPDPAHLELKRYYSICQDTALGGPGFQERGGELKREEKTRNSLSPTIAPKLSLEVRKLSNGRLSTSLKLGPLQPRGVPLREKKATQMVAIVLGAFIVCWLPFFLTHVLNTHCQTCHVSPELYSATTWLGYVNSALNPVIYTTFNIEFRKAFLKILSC
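Cells plated overnight at 1500 cells/well, then exposed to library compounds with dopamine controls for 90 minutes at 37 degrees C. DiscoveRx reagent added for 30–60 minutes at room temperature; luminescence read, quantitative HTS format.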
Nrf2 activator = activates Nrf2 signaling. AREc32 ARE-luciferase reporter (MCF7-derived line), luminescence, 24 h. Potency, µM (titrated, usually from 46.1 µM), usual class: activators. hit rate 0.31% among 410,000; note: nearly all actives have a fitted effect of over 65% in size
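AREc32 cells carrying an ARE-driven firefly luciferase, 1000 cells/well in OPTI-MEM with 5% FBS, dosed after overnight attachment and incubated 24 hr at 37 deg C. Steady-Glo luminescence read after 30 min at RT.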
DRD3 agonist = D3 dopamine receptor (human) agonism. P35462. D3R DiscoveRx beta-arrestin cells, luminescence, 90 min. max activation, %. hit rate 0.58% among 410,000. AID 652048; in the data active = max activation above about 30%
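Cells at 1500/well, incubated overnight, then treated with pinned compounds (dopamine as control) for 90 min at 37 degrees C. DiscoveRx reagent added for 30 - 60 minutes at room temperature; luminescence read.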
GRP78 ERSR act = induces the endoplasmic reticulum stress response in human glioma cells; Potency, µM, most hits filed as activators; hit rate 0.02% among 420,000; U87-MG GRP78 promoter luciferase reporter, 16 h; note: series mostly up to about 76 µM; nearly all actives have a fitted effect of over 35% in size
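Stably transfected U87-MG glioma cells carrying a GRP78-based luciferase sensor; 16 h compound incubation. Luminescence end-point read 10 min after Bright-Glo addition at room temperature.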
Of the large screens only hits and unclear results are named; the others gave an inactive call; ! = not confirmed by another sample. Hits are enriched below; roughly 3% of the tested compounds scored in any of these assays. Unless noted, calls come from the whole dose curve; as a rule, active = well fitted curve in the direction sought with a large enough effect; inconclusive = small, poorly fitted or top-dose-only effect, or another doubt; inactive = no such curve, though single readings can be large; an effect the other way counts as inactive or inconclusive.

CCc1c(C)[nH]c2c1C(=O)C(CN1CCOCC1)CC2 (configuration not stated)	DRD3 antagonist -102
Brc1ccc(/C=C2\C=Cc3ccccc32)cc1	none (no result: DRD3 antagonist, Nrf2 activator, DRD3 agonist)
CN(C)c1ccc(/C=C/c2c(Br)cnc3ccccc23)cc1	none (no result: DRD3 antagonist, Nrf2 activator, DRD3 agonist)
CC(=O)N1CCc2cc(S(=O)(=O)NCCN3CCC(C)CC3)ccc21	DRD3 antagonist -58
CCc1cccc(CC)c1-n1nnc2c(sc3nc(C)cc(C)c32)c1=O	none (no result: DRD3 antagonist)
COc1ccc(S(=O)(=O)c2nnn(-c3ccc(C)c(Cl)c3)c2C)cc1	none (no result: DRD3 antagonist)
O=c1ccn([C@@H]2O[C@H](CNCc3ccc(-c4cc(C(F)(F)F)ccc4Cl)o3)[C@@H](O)[C@H]2O)c(=O)[nH]1	none
CCOC(=O)C1CCCCN1Cc1cccc(OC)c1OC (configuration not stated)	DRD3 antagonist -108
O=Cc1sc(Nc2ccccc2)nc1Cl	Nrf2 activator 14µM
O=C(/C=C/c1ccc(Br)cc1)c1ccco1	none
O=C(NCc1nnnn1-c1ccc(F)c(F)c1)c1ccc2ccccc2c1	none
CC1CN(Cc2cccn2-c2ncccn2)Cc2cc(Cl)ccc2O1 (configuration not stated)	none (no result: DRD3 antagonist, Nrf2 activator, DRD3 agonist)
CCOC(=O)N(C)c1c(CC)nc2c(OCCC3CCCCC3)cccn12	DRD3 antagonist inconclusive
CN1CCN(C(=O)/C(=C\c2ccccc2)c2ccccc2)CC1	DRD3 antagonist -55
O=C(Cl)COCc1ccccc1	none (no result: DRD3 antagonist, Nrf2 activator, DRD3 agonist)
COc1ccc(Cl)c(NC(=O)NCCN2CCN(c3ccccc3)CC2)c1	DRD3 antagonist inconclusive
CC1(Oc2cnc(Cl)c3ccccc23)CCN(Cc2ccc(-c3ccccn3)cc2)C1 (configuration not stated)	none
Nc1cc(C(=O)O)c(N)c2c1C(=O)c1ccccc1C2=O	DRD3 antagonist -55
COc1ccccc1N1CCN(CC(O)COc2ccc(C)cc2C)CC1 (configuration not stated)	DRD3 antagonist -94
Nc1ccc(C23CC4CC(CC(CO)(C4)C2)C3)cc1	none
COc1ccccc1N1CCN(CC(O)COCCOc2ccc(Br)cc2)CC1 (configuration not stated)	DRD3 antagonist -86
O=C(COc1ccccc1C(=O)OCC(=O)Nc1cccc2ccccc12)Nc1ccc(Br)cc1	none (no result: DRD3 antagonist, Nrf2 activator, DRD3 agonist)
COc1cc(Cl)cc2c1Sc1ccccc1/C2=C/CCN(C)C	DRD3 antagonist -76.8, Nrf2 activator inconclusive
CC1(C)Nc2cccc3c(N=Nc4ccc(N=Nc5ccccc5)c5ccccc45)ccc(c23)N1	none (no result: DRD3 antagonist, Nrf2 activator, DRD3 agonist)
Cc1ccccc1C(=O)NC1CCN(CC(=O)Nc2ccccc2Cl)CC1	none
O=C(CSc1n[nH]c(-c2ccncc2)n1)c1cccc([N+](=O)[O-])c1	DRD3 antagonist -69
O=C(Nc1ccccc1)C1=C(c2ccccc2)S(=O)(=O)CCS1(=O)=O	DRD3 antagonist -105
O=C(Nc1ccc2c(c1)OCCO2)N1CCN(c2ccccc2)CC1	DRD3 antagonist -52
C=C1CCN([C@@H](Cc2ccccc2)C(=O)NCc2ccccc2)S(=O)(=O)c2ccccc21	none
O=[N+]([O-])c1ccccc1C=NNc1ccccc1	Nrf2 activator 6.3µM
C(/Oc1ccccc1)=C1\Nn2c(nnc2-c2cc(-c3ccccc3)n[nH]2)S1	none (no result: DRD3 antagonist, Nrf2 activator, DRD3 agonist)
COC1=C(c2ccccc2)C(=O)c2ccccc2C1=O	DRD3 antagonist inconclusive
O=C1C2C3C=CC(CC3)C2C(=O)N1/N=C/c1ccccc1O (configuration not stated)	DRD3 antagonist -65
O=C(NCC1Cc2cccc(-c3cccnc3)c2O1)c1ccc2cc[nH]c2c1 (configuration not stated)	none (no result: DRD3 antagonist, Nrf2 activator, DRD3 agonist)
COc1cccc(OC)c1OCCN1CCC(C(=O)NC(c2ccc3c(c2)OCO3)c2ccccn2)CC1 (configuration not stated)	DRD3 antagonist -78
COc1ccc(C(=O)N/C(=C\c2ccco2)C(=O)NCCCn2ccnc2)cc1	DRD3 antagonist -54.6
Cc1cc(NC(=O)CCN2CCN(C/C=C/c3ccccc3)CC2)ccc1Br	none
CC1(Oc2ccccc2)CCN(Cc2csc3ccccc23)C1 (configuration not stated)	DRD3 antagonist -83
Cc1csc2nc(COC(=O)CNC(=O)c3ccccc3Cl)cc(=O)n12	none (no result: DRD3 antagonist)
Cc1cccc(-n2ncc3c(N4CCN(c5ccccc5)CC4)ncnc32)c1	none (no result: DRD3 antagonist)
C=CC(=O)Nc1cc2c(Nc3ccc(F)c(Cl)c3)ncnc2cc1OCCCN1CCOCC1	none (no result: DRD3 antagonist, Nrf2 activator, GRP78 ERSR act)
Cc1c(C(=O)NCCc2cccnc2)cnn1-c1ncc2c(n1)-c1ccccc1CC2	none (no result: DRD3 antagonist, Nrf2 activator, DRD3 agonist)
CNc1nc(Cl)nc2c1ncn2CC(COC(=O)C(C)(C)C)COC(=O)C(C)(C)C	none (no result: DRD3 antagonist, Nrf2 activator, DRD3 agonist)
CC1CCCN(C(=O)c2cccc(S(=O)(=O)NCc3ccccc3)c2)C1 (configuration not stated)	DRD3 antagonist -53.5
COc1ccc(CN2CCC3(CCC(CNC(=O)c4ccnn4C)O3)CC2)c(C)c1C (configuration not stated)	none (no result: DRD3 antagonist, Nrf2 activator, DRD3 agonist)
N#C/C(=C\c1ccc[nH]1)C(=O)Nc1ccccc1Cl	Nrf2 activator inconclusive
Cc1ccc(N2C(=O)CC(N3CCN(C4CCc5ccccc5C4)CC3)C2=O)cc1 (configuration not stated)	DRD3 antagonist -55
CCCCCCNc1ccc(/C=C/c2ccnc3ccccc23)cc1	none (no result: DRD3 antagonist, Nrf2 activator, DRD3 agonist)
O=C(c1cccc(Cn2cccn2)c1)N1CCC(n2c(C3CCCO3)nc3cc(C(F)(F)F)ccc32)CC1 (configuration not stated)	none (no result: DRD3 antagonist, Nrf2 activator, DRD3 agonist)
Cc1ccc(Cn2ccnc2SCC(=O)Nc2nnc(C)s2)cc1	none (no result: DRD3 antagonist)
O=C(CCN1CCCCC1)Nc1ccc(Br)cc1	DRD3 antagonist -69
Cc1oc(-c2ccc(Cl)cc2)nc1CSCC(=O)NC1CCN(Cc2ccccc2)CC1	DRD3 antagonist -76
CCn1cc2nc(SCC(=O)Nc3cccc(Cl)c3C)n(Cc3ccc(Cl)cc3)c(=O)c2n1	none (no result: DRD3 antagonist)
COC(=O)Sc1nc(N2CCOCC2)c2c(c1C#N)CC(C)(C)OC2	DRD3 antagonist -57
O=C(/C=C/Nc1ccc(F)cc1F)c1ccco1	Nrf2 activator 6.3µM
CCc1ccc(S(=O)(=O)/N=C2\C=C(Nc3ccc(O)cc3)C(=O)c3ccccc32)cc1	DRD3 antagonist -90
CC(C)c1c(C(=O)N2CCN(CCO)CC2)cnn1-c1nccc(-c2cccs2)n1	none (no result: DRD3 antagonist, Nrf2 activator, DRD3 agonist)
COC(=O)CSc1nc(N2CCOCC2)c2c(c1C#N)CC(C)(C)OC2	none
Cc1ccc(S(=O)(=O)c2nnn(CC(=O)Nc3ccccc3C)c2N)cc1C	none (no result: DRD3 antagonist)
COC1=C(C)C(=O)C2=C(C1=O)C1C3CC4=C(C(=O)C(OC)=C(C)C4=O)C(CNC(=O)C(C)=O)N3C(C#N)C(C2)N1C (configuration not stated)	DRD3 antagonist -57
O=C(NCC1CCCO1)C(=O)NCC(c1ccco1)N1CCN(c2ccccc2F)CC1 (configuration not stated)	DRD3 agonist 51
CN1CCN(c2nc(-c3cccs3)cc(C(F)(F)F)n2)CC1	DRD3 antagonist -94
